Assay [1] can be described thus: compound effects on lung adenocarcinoma cell viability – A549, calcein-AM fluorescence, 48 h, basal, profiling panel (AID 1162). The settings on record: higher = more signal.
Assay [2] in a line: compound effects on differentiated 3T3-L1 adipocyte viability – cell-based, 3T3-L1 adipocytes, calcein-AM fluorescence, 48 h, basal, profiling panel (AID 1163). The conditions noted are these: 3T3-L1 adipocytes viability, higher = more signal.
Assay [3] is described as follows: compound effects on hepatocellular carcinoma cell viability – HepG2, calcein-AM fluorescence, 48 h, basal, profiling panel (AID 1164). The settings on record: higher = more signal.
Assay [4] can be described thus: compound effects on multiple myeloma cell viability – MM1S, calcein-AM fluorescence, 48 h, basal, profiling panel (AID 1165). The conditions noted are these: higher = more signal.
The nature of assay [5]: calcein-AM signal in unstimulated myeloma cells – cell-based, calcein-AM fluorescence, 48 h, PK04 Diversity Set, profiling panel (AID 1166).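 Note: cells grown under basal conditions without added stimulus.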 The settings on record: RPMI8226 myeloma viability, higher = more signal.
The nature of assay [6]: JC-1 mitochondrial signal, unstimulated HepG2 cells – cell-based, JC-1 fluorescence, 24 h, 100 nL compound, profiling panel (AID 1167). The conditions noted are these: HepG2 mitochondrial potential, higher = more signal.
The nature of assay [7]: JC-1 mitochondrial signal, unstimulated adipocytes – cell-based, JC-1 fluorescence, 3T3-L1 adipocytes, 24 h, 100 nL compound, profiling panel (AID 1168). The settings on record: JC-1 mitochondrial fluorescence, higher = more signal, called active from +8 up or from −8 down.
Assay [8] can be described thus: JC-1 mitochondrial signal, unstimulated myeloma cells – cell-based, JC-1 fluorescence, RPMI8226, 24 h, 100 nL compound, profiling panel (AID 1169). The conditions noted are these: JC-1 mitochondrial potential fluorescence, higher = more signal.
The nature of assay [9]: JC-1 mitochondrial signal, unstimulated MM1S myeloma – cell-based, JC-1 fluorescence, 24 h, 100 nL compound, profiling panel (AID 1170). The settings on record: MM1S mitochondrial potential, higher = more signal.
The nature of assay [10]: resazurin metabolic signal in A549 cells – cell-based, resazurin fluorescence, 24 h, PK04 Diversity Set, profiling panel (AID 1171). The settings on record: A549 viability, higher = more signal, called active from +8 up or from −8 down. Background: Alamar Blue is a resazurin reagent that responds to reducing activity.

The structures appear in SMILES notation. Activity calls are given as the source filed them.
Note: test concentration not given here.

Turning to `O=C(NCc1ccccc1)[C@@]1(Cc2ccccc2)N=C(c2ccc(OCCCO)cc2)O[C@H]1c1ccccc1`, the z-score is -2.86 in [1]; 0.967 in assay [2]; -2.26 in [3]; -1.42 in assay [4]; -3.32 in assay [5]; 1.19 in assay [6]. Besides, the z-score is -0.357 (inactive) in [7], -1.02 in assay [8], -1.55 in assay [9] and -0.331 (inactive) in assay [10].
With `CN1C(=O)C2C=CC(C(O)C3CC=CCC3)N(NC(=O)OC(C)(C)C)C2C1=O` (stereo not given), the z-score is 0.414 in assay [1]; -0.61 in assay [2]; -0.622 in assay [3]; -0.0764 in assay [4]; -0.291 in assay [5]; -1.58 in assay [6]. Moreover, the z-score in [7] was -0.493 (inactive); in assay [8], 0.295; in [9] it was -0.121; in [10], -0.111 (inactive).
As for `COc1cc2c(cc1OC)CN(C(=O)[C@H]1[C@@H]3C(=O)O[C@@H](c4ccccc4)[C@@H](c4ccccc4)N3[C@@H](c3ccc(O)cc3)[C@]13C(=O)Nc1ccc(C#CCNC(N)=O)cc13)CC2`, the z-score in assay [1] is -0.697; in assay [2], 0.448; in [3] it was 0.148; in [4], 0.703; in assay [5], 0.168; in assay [6], -1.31. The z-score in assay [7] was 0.635 (inactive); in [8] it was 0.22; in assay [9], -0.222; in assay [10], -0.0437 (inactive).
Turning to `CCOC1=C2C(CN(S(=O)(=O)c3ccc(C)cc3)C2c2ccc(C)cc2)C2C(=O)N(c3ccccc3)C(=O)C2C1` (stereo not given), the z-score was -0.592 in assay [1]; -0.843 in assay [2]; 0.58 in [3]; 0.729 in assay [4]; 0.285 in assay [5]; 0.247 in assay [6]. For the same molecule, the z-score in assay [7] was 1.2 (inactive); in [8], 1.1; in [9], -1.37; in assay [10], -0.376 (inactive).
Take `C=CCC(OC(C)=O)[C@@H]1[C@@H](N(Cc2ccc(-c3cccc(C(F)(F)F)c3)o2)C(=O)c2ccc(-c3ccccc3)cc2)c2cc(OCCCO)ccc2N1C(=O)c1ccc(-c2ccccc2)cc1` (stereo not given in full): the z-score is 0.0361 in assay [1]; 0.114 in assay [2]; 0.104 in [3]; 0.365 in [4]; -0.297 in assay [5]; 1.25 in assay [6]. In addition, the z-score in [7] is -0.581 (inactive); in assay [8], 0.287; in assay [9], 0.872; in assay [10], -0.176 (inactive).
Turning to `O=C1NC(=O)C2C1C=CC(C(O)Cc1ccccc1)N2Nc1ccc(Cl)cc1Cl` (stereo not given), the z-score in [1] was 0.447; in [2], -0.0852; in [3] it was -1.57; in assay [4], -0.988; in assay [5], -0.388; in assay [6] it was -1.73. Besides, the z-score is -0.00872 (inactive) in assay [7], -0.371 in assay [8], -0.375 in [9] and -0.519 (inactive) in assay [10].
On to `CCOC(=O)C=Cc1cc([N+](=O)[O-])ccc1O`, for which the z-score in assay [1] is -0.563; in assay [2], 1.39; in [3] it was -1.27; in assay [4], 0.112; in assay [5] it was -2.29; in assay [6], -1.91. In addition, the z-score in [7] was 0.428 (inactive); in [8], -0.403; in [9] it was -0.889; in [10] it was 0.384 (inactive).
Regarding `COCCOC(=O)N1C(=O)[C@@]2(c3cc(C#CC4=CCCCC4)ccc31)[C@H](C(N)=O)[C@H]1C(=O)O[C@H](c3ccccc3)[C@H](c3ccccc3)N1[C@@H]2c1ccc(OCCO)cc1`, the z-score was -0.0731 in [1]; -0.605 in assay [2]; 0.575 in assay [3]; -2.37 in [4]; -2.99 in [5]; -2.31 in assay [6]. In addition, the z-score in assay [7] was 1.22 (inactive); in [8], -0.799; in [9], -1.82; in assay [10], -2.15 (inactive).
In the case of `C=CCN1C(=O)[C@]2(O[C@H](CCO)[C@@H]([Si](C)(C)c3ccc(OC)cc3)[C@@H]2C)c2cc(N3C(=O)c4cccc5cccc3c45)ccc21`, the z-score in [1] is -3.27; in [2], 0.105; in assay [3] it was -4.63; in assay [4], -2.63; in assay [5], -4.34; in [6], -2.32. Also, the z-score is 0.697 (inactive) in [7], -0.955 in assay [8], -2.28 in assay [9] and -5.26 (inactive) in [10].
As for `COC(=O)C(CC#Cc1ccc2c(c1)[C@]1(C(=O)N2)[C@H](c2ccc(O)cc2)N2[C@H](c3ccccc3)[C@H](c3ccccc3)OC(=O)[C@H]2[C@@H]1C(=O)Nc1nc2ccccc2s1)C(=O)OC`, the z-score in assay [1] was 1.37; in assay [2] it was 0.72; in [3] it was 1.47; in assay [4], 0.247; in assay [5] it was -1.65; in [6] it was -1.44. Moreover, the z-score in [7] was -0.719 (inactive); in assay [8] it was -0.712; in assay [9], 0.422; in assay [10], -0.351 (inactive).
As for `O=C1O[C@@H](c2ccccc2)[C@@H](c2ccccc2)N2[C@@H](c3ccc(OCCO)cc3)[C@]3(C(=O)Nc4ccccc43)[C@@H](C(=O)NC[C@H](O)c3ccccc3)[C@H]12`, the z-score was -0.462 in [1]; -0.0144 in assay [2]; -0.328 in assay [3]; -0.38 in assay [4]; -0.575 in assay [5]; -1.76 in assay [6]. For the same molecule, the z-score in [7] was -0.872 (inactive); in assay [8], -0.53; in [9], -0.226; in assay [10] it was 0.496 (inactive).
`COC(=O)[C@@]1(Cc2ccc(F)cc2)[C@H]2c3cc(C(=O)N(C)C)n(Cc4nc5ccccc5[nH]4)c3C[C@H]2CN1C(=O)c1ccccc1`: the z-score in assay [1] is -0.788; in assay [2], -0.0882; in assay [3] it was -0.49; in assay [4] it was -1.09; in assay [5], -0.184; in [6], -0.0736. Further, the z-score in [7] is -0.156 (inactive); in assay [8], -0.207; in assay [9] it was -2.16; in [10] it was 0.406 (inactive).
On to `COc1ccc(C(O)C2C=CC3C(=O)N(C)C(=O)C3N2N2CCCCC2)c2ccccc12` (stereo not given), for which the z-score in assay [1] is -1.01; in assay [2], -1.14; in assay [3], -0.086; in [4] it was -0.142; in assay [5] it was 0.768; in [6], -0.874. Moreover, the z-score was -1.08 (inactive) in assay [7], -0.0496 in assay [8], 0.028 in assay [9] and -0.825 (inactive) in assay [10].
Turning to `CN1C(=O)C2C=CC(C(O)c3cccs3)N(Nc3ccccc3)C2C1=O` (stereo not given), the z-score is -0.439 in assay [1]; -0.612 in [2]; -0.436 in assay [3]; -1.64 in assay [4]; -0.535 in assay [5]; -0.693 in [6]. Moreover, the z-score is -0.841 (inactive) in assay [7], -0.0836 in assay [8], -0.528 in assay [9] and -0.654 (inactive) in assay [10].

The values above are taken from PubChem BioAssay.
